Results on 15 compounds are retold here after PubChem BioAssay.

Active and inactive are the calls of the source.

Experiment [1] concerns the target Albumin (Bos taurus) (UniProt P02769). The experiment is described as follows: compounds binding labelled BSA control protein – biochemical, small-molecule microarray, Alexa647 label, 635/667 nm fluorescence, artefact control for SMM control protein annotation, profiling panel (AID 1118).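 Further: score merges 667 nm emission intensity and signal-to-noise per printed compound spot.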 Particulars: BSA-A647 binding, fluorescence 635 nm, higher = more signal.
Experiment [2] can be described thus: probe aXIP binding to arrayed compounds – biochemical, NeuroSMM set, 635/667 nm fluorescence, primary screen (AID 1119).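 Further: probe is the protein aXip251-270 applied at 1 µg/mL to compound-printed slides; binding of probe to printed compounds measured as 667 nm fluorescence plus signal to noise.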 Particulars: small-molecule microarray, higher = more signal, called active from +8 up or from −8 down.
The nature of experiment [3]: probe aNOTCH3 binding on compound microarray – biochemical, small-molecule microarray, 635/667 nm fluorescence, primary screen (AID 1120).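 Further: probe is a biotin-tagged antibody raised against NOTCH3 rather than NOTCH3 protein; score merges spot fluorescence near 667 nm with spot signal to noise.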 Particulars: higher = more signal.
A short description of experiment [4]: probe aNOTCH2 binding on compound microarray – biochemical, small-molecule microarray, 635/667 nm fluorescence, primary screen (AID 1121).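 Further: score merges feature fluorescence read at 667 nm with its signal to noise.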 Particulars: higher = more signal.
The target of experiment [5] is Carbonic anhydrase 2 (Homo sapiens) (UniProt P00918). The experiment is described as follows: compounds binding carbonic anhydrase 2 – biochemical, small-molecule microarray, Alexa647-labelled CAII, profiling panel (AID 1122). Particulars: CAII-A647 binding fluorescence, higher = more signal.
Experiment [6] is described as follows: COS7 lysate on small-molecule microarray, probe aHis, 635 nm (AID 1123).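 Further: z-score combines 667nm fluorescence intensity with signal-to-noise per printed compound spot.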 Particulars: COS7 cell lysate, fluorescence, higher = more signal.
Experiment [7] in a line: probe aLAP1 signal on lysate-treated microarray – cell lysate, small-molecule microarray, COS7 lysate, primary screen (AID 1124).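 Further: lysate comes from COS7 cells expressing LAP1 and is applied at 0.3 µg/mL; score merges spot fluorescence near 667 nm with signal-to-noise over triplicate slides.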 Particulars: probe aLAP1, fluorescence, higher = more signal.
Experiment [8] has as its system Sam68 (KHDRBS1). The experiment is described as follows: compounds binding KHDRBS1 protein – biochemical, small-molecule microarray, 635 nm fluorescence, primary screen (AID 1125).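 Further: score merges 667 nm channel intensity with signal to noise over triplicate slides.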 Particulars: higher = more signal.
The test system of experiment [9] is Chordin-like protein 2 (CHRDL2). The experiment is described as follows: compounds binding chordin-like 2 – biochemical, small-molecule microarray, 635 nm fluorescence, primary screen (AID 1126).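 Further: printed compound slides probed with Chrdl2 protein at 4 µg/mL for 1 h at 4 C; score merges 667 nm emission intensity with signal to noise over three replicate slides.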 Particulars: fluorescence 635 nm, higher = more signal.
The target of experiment [10] is Concanavalin-A (Canavalia ensiformis) (UniProt P02866). Nature of the experiment: compounds binding concanavalin A lectin – biochemical, small-molecule microarray, Alexa647 label, 635 nm, artefact control for SMM control protein annotation, primary screen (AID 1127).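 Further: z combines 667 nm emission intensity with signal-to-noise across three replicate slides.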 The note with it: ConA-A647 binding fluorescence, higher = more signal.
Sequence of Concanavalin-A (Canavalia ensiformis) (P02866 whole entry, looked up): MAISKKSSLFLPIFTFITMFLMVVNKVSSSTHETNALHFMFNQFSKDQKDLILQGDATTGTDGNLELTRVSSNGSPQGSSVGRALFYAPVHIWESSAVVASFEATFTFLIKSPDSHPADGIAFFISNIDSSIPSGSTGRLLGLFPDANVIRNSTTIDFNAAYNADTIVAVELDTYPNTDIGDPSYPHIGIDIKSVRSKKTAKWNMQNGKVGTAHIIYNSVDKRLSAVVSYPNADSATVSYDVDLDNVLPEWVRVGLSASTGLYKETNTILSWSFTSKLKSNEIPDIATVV

Sequence of Albumin (Bos taurus) (P02769 whole entry, looked up): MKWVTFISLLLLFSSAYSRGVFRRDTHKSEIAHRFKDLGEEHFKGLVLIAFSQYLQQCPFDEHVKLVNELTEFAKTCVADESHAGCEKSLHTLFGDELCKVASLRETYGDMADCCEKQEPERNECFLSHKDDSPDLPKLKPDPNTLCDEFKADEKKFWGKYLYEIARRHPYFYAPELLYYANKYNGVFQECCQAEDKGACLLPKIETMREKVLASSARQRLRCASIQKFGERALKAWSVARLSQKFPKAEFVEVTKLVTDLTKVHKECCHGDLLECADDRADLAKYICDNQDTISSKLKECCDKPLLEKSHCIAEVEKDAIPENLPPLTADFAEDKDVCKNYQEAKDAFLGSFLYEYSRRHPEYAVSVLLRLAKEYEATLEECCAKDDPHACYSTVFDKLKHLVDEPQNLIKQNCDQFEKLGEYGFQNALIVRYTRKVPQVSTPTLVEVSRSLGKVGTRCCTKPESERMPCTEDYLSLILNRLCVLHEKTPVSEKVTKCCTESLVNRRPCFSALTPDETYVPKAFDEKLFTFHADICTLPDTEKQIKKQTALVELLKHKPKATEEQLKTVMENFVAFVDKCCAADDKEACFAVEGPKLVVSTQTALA

`COc1ccc([Si](C)(C)[C@@H]2[C@@H](CC(=O)N3Cc4ccccc4C[C@H]3CO)O[C@]3(C(=O)N(C)c4c(Br)cc(C)cc43)[C@H]2C)cc1`: the composite z-score in experiment [1] was 0.494; in experiment [3], 0.0562; in experiment [4], -0.164; in experiment [5] it was 0.574; in experiment [6], 0.498; in experiment [7] it was 0.172. Also, the results for the composite z-score in experiment [8], in experiment [9] and in experiment [10] were 1.31, 1.11 and 1.13, respectively. Besides, in [2], the composite Z-score is 0.136 (inactive).

Take `COc1ccc([Si](C)(C)[C@H]2[C@H](CCn3cc([C@H](O)c4ccccc4)nn3)O[C@@]3(C(=O)N(Cc4cccc(N5CCOC5=O)c4)c4ccccc43)[C@@H]2C)cc1`: the composite z-score in [1] was -0.0478; in experiment [3] it was -0.0068; in experiment [4], -0.301; in experiment [5], 0.0191; in experiment [6], 0.178; in experiment [7], -0.49. The results for the composite z-score in experiment [8], in [9] and in experiment [10] were 1.07, 0.528 and 0.958, respectively. Moreover, the composite Z-score in experiment [2] was -0.01 (inactive).

In the case of `COc1cc2c(cc1O)C(C1CC1)N(Cc1cc3c(cc1Br)OCO3)CC2` (stereo not given), the composite z-score is 0.137 in experiment [1]; -0.318 in [3]; -0.0703 in [4]; 0.593 in experiment [5]; 0.478 in [6]; 0.283 in [7]. Further, the composite z-score in experiment [8] was -1.09; in experiment [9] it was -0.14; in experiment [10] it was -0.207. Also, the composite Z-score in experiment [2] was -0.431 (inactive).

For `CN(C)CCCC[C@@H]1NC(=O)[C@H]2C[C@@H](C(=O)NCCCCCNC(=O)CS)[C@@H](c3cccc(OCCO)c3)N2C1=O`, the composite z-score in [1] was 0.816; in experiment [3], -0.239; in [4], -0.175; in experiment [5], 0.661; in [6], 1.67; in [7], 0.0827. In addition, the composite z-score in experiment [8] was 1.03; in [9], 0.651; in [10] it was 0.612. The composite Z-score in experiment [2] is -0.114 (inactive).

In the case of `CC(C)C(CO)N1C(=O)[C@@H]2[C@H]3C(=O)OCC=C[C@H]3OC23C=CCN(C(C)C)C(=O)[C@@H]13` (stereo not given in full), the composite z-score in experiment [1] is -0.457; in experiment [3] it was -0.149; in experiment [4], -0.14; in experiment [5] it was -0.0147; in experiment [6], -0.312; in experiment [7] it was -0.313. Also, the composite z-score in experiment [8] is 0.239; in [9], 0.292; in [10], -0.529. Moreover, the composite Z-score in [2] was 0.12 (inactive).

Consider `COC(=O)[C@@]1(Cc2ccc(F)cc2)[C@H]2c3cc(C(=O)N(C)C)n(CC4CC4)c3C[C@H]2CN1C(=O)c1ccccc1`, for which the composite z-score in experiment [1] worked out at 1.02; in experiment [3], 1.65; in [4], 0.904; in [5], 0.773; in [6], 3.27; in experiment [7] it was 0.698. Further, the figures for the composite z-score in [8], in experiment [9] and in [10] were 1.35, -0.542 and 1.1, respectively. Further, the composite Z-score in experiment [2] was -0.0191 (inactive).

With `Cc1ccc(S[C@]2(C(=O)NCC(F)(F)F)CC(=O)N(C(C)C)[C@@H]2c2ccc(CO)cc2I)cc1`, the composite z-score in experiment [1] was -0.667; in [3], -0.276; in experiment [4] it was -0.0557; in [5], 0.742; in experiment [6], 0.506; in experiment [7], 0.106. Moreover, the results for the composite z-score in experiment [8], in experiment [9] and in [10] were -0.749, -0.445 and -0.967, respectively. Besides, in experiment [2], the composite Z-score was 0.314 (inactive).

Consider `[N-]=[N+]=Nc1ccccc1[C@H]1OC(c2ccc(OCCCO)cc2)=N[C@@]1(Cc1ccccc1)C(=O)O`, for which the composite z-score is 0.59 in [1]; 0.196 in [3]; -0.146 in [4]; 0.344 in experiment [5]; 1.64 in [6]; 0.0378 in experiment [7]. The composite z-score in [8] was 1.31; in experiment [9], -0.392; in [10], 0.619. For the same compound, in experiment [2], the composite Z-score was -0.001 (inactive).

Regarding `CCOC(=O)C[C@H]1[C@H](OC(=O)Cc2ccc3c(c2)OCO3)[C@@H](NC(=O)c2ccc3ccccc3c2)c2cc(OCCCO)ccc2N1C(=O)c1ccccc1`, the composite z-score in [1] is 0.601; in experiment [3] it was -0.0077; in [4], -0.14; in [5] it was 0.32; in experiment [6] it was 1.04; in [7], 0.186. Also, the composite z-score in experiment [8] stood at 1.09; in [9], 0.308; in experiment [10], 0.541. In experiment [2], the composite Z-score was -0.0185 (inactive).

For the compound `CN1C(=O)C2C=CC(C(O)Cc3ccccc3)N(Nc3ccccc3)C2C1=O` (stereo not given), the composite z-score in experiment [1] was 0.554; in [3], -0.0311; in [4], -0.0196; in [5], 0.589; in experiment [6], 3.06; in experiment [7], -0.333. Further, the results for the composite z-score in [8], in [9] and in [10] were -0.0158, -0.513 and 0.672, respectively. Besides, the composite Z-score in experiment [2] was -0.193 (inactive).

For `COCCOC(=O)N1C(=O)[C@@]2(c3cc(C#CCNC(N)=O)ccc31)[C@H](C(=O)NC[C@H](O)c1ccccc1)[C@H]1C(=O)O[C@H](c3ccccc3)[C@H](c3ccccc3)N1[C@@H]2c1ccccc1OCCO`, the composite z-score was determined as 0.509 in experiment [1]; 0.411 in experiment [3]; 0.0156 in experiment [4]; 0.296 in experiment [5]; 1.28 in experiment [6]; 0.854 in experiment [7]. The composite z-score in [8] worked out at 1.28; in experiment [9], 0.209; in [10], 1.01. In addition, the composite Z-score in [2] is 0.529 (inactive).

In the case of `CC(C)C(=C=CC[C@@H](O)c1ccccc1OCCO)CCO`, the composite z-score in experiment [1] is 0.0824; in experiment [3], -0.0311; in [4], -0.115; in experiment [5], 0.374; in [6], -0.501; in experiment [7] it was -0.412. In addition, the composite z-score worked out at 0.615 in [8], 0.0551 in experiment [9] and 0.542 in [10]. Further, the composite Z-score in [2] was -0.519 (inactive).

With `O=C(c1ccccc1)N1Cc2ccccc2[C@@H]2OC(c3ccc(OCCCO)cc3)=N[C@]2(Cc2ccccc2)C1=O`, the composite z-score in [1] is 0.383; in experiment [3], 0.225; in experiment [4] it was -0.18; in experiment [5], 0.554; in experiment [6] it was 1.38; in experiment [7], 0.482. Also, the composite z-score in experiment [8] came out at 1.31; in [9], 0.061; in experiment [10], 1.13. The composite Z-score in experiment [2] was 0.07 (inactive).

For `C=C(CCCC)C(=O)CC[C@H](OC(C)=O)c1cccc(OCCO)c1`, the composite z-score in [1] was -1.33; in experiment [3] it was -0.224; in [4], -0.205; in experiment [5], -0.361; in experiment [6], -0.0995; in [7], -0.186. The composite z-score was -0.11 in experiment [8], -1.14 in experiment [9] and -0.502 in [10]. Further, the composite Z-score in experiment [2] is -0.126 (inactive).

On to `COc1ccc(CCN2C(=O)[C@@]3(Cc4ccccc42)c2ccccc2C(=O)N(Cc2ccccc2C(F)(F)F)[C@H]3c2ccc(CO)cc2)cc1`, for which the composite z-score in experiment [1] was -0.951; in experiment [3], -0.0718; in experiment [4], -0.193; in experiment [5], 0.107; in experiment [6] it was 0.387; in experiment [7], 0.184. For the same compound, the composite z-score was 0.242 in experiment [8], 0.736 in experiment [9] and 1.13 in experiment [10]. The composite Z-score in experiment [2] was 0.319 (inactive).
